Only a selection was taken, and hits are over-represented in it overall.
14-3-3 PPI: 14-3-3 gamma protein interaction modulation. P61981. FP, 14-3-3gamma / TMR-pS259-Raf peptide binding. inhibition, % at 40 µM. 160,000 compounds, 0.19% hits. AID 422; in the data active = inhibition above about 30%;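 note: 0% = protein plus tracer without compound and 100% = blank with tracer alone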
Target sequence (P61981 whole entry, looked up): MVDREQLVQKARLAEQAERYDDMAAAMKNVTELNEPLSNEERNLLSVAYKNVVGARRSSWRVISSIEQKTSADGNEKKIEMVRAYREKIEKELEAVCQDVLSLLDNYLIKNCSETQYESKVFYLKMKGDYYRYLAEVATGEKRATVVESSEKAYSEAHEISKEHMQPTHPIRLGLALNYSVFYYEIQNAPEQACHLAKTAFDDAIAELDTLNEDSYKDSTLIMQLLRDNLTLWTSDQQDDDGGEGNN
Starred values were filed as active, the others as inactive; ! = a repeat was not active.

For Cc1ccc(-n2c3c(cc(C(=O)Nc4ccccc4)c2=O)C(=O)CC(C)(C)C3)cc1 the results were 14-3-3 PPI -9.5.
Screening O=C(NCc1ccccn1)C1CCN(S(=O)(=O)c2cnc[nH]2)CC1 returned 14-3-3 PPI 58.7*!.
Cc1ccc(C(=O)Nc2ccc(C(=O)OCC(=O)c3ccc(Cl)cc3)cc2)cc1Br was read as 14-3-3 PPI 3.4.
For COc1ccc(C=Nc2ccccc2)cc1 the results were 14-3-3 PPI -11.8.
For CCCOc1ccc(C2/C(=C(/O)c3ccccc3)C(=O)C(=O)N2CCCN(C)C)cc1OC (stereo not drawn) the results were 14-3-3 PPI 34.9*.
`COC(NC(=O)Nc1sc2c(c1C#N)CCCC2)(C(F)(F)F)C(F)(F)F` gave 14-3-3 PPI -11.3.
For NC(=O)c1cc(N)ccc1N1CCCC1 the results were 14-3-3 PPI 30.6*.
For O=C(c1ccc(F)cc1)N1CCC(O)(c2cccnc2)CC1 the results were 14-3-3 PPI -1.5.
For Oc1ccc(NCc2cccs2)cc1 the results were 14-3-3 PPI 52.1*.
For COc1ccc(CC(=O)Nc2ccc(-c3noc(-c4ccccc4C)n3)cc2)cc1 the results were 14-3-3 PPI -3.5.
Screening O=C(CN1C(=O)c2ccccc2C1=O)Nc1ncc(S(=O)(=O)c2ccc([N+](=O)[O-])cc2)s1 returned 14-3-3 PPI 0.0.
Cc1[nH][nH]c(=O)c1C(c1ccco1)c1c(C)[nH][nH]c1=O was read as 14-3-3 PPI 4.8.
CC1=C(C(=O)Nc2ccc(F)cc2)C(c2ccccc2Cl)C2=C(CC(c3ccccc3)CC2=O)N1 (stereo not drawn) was read as 14-3-3 PPI -9.6.
For CCOc1ccc(NC(=O)c2cc3c(n(-c4ccc(C)cc4)c2=O)CC(C)(C)CC3=O)cc1 the results were 14-3-3 PPI -1.8.
`CC(=O)Nc1cc(C(=O)NCc2cccnc2)ccc1S(=O)(=O)c1ccc(Cl)cc1` gave 14-3-3 PPI -0.3.
O=C(Nc1nc(-c2ccc(Br)cc2)cs1)C1c2ccccc2Oc2ccccc21 was read as 14-3-3 PPI 2.6.
`Cc1c(C(=O)NCc2ccccn2)oc2ccc(S(=O)(=O)N3CC(C)CC(C)C3)cc12` (stereo not drawn) gave 14-3-3 PPI -0.7.
`NC(=O)c1ccc(N2CCCCC2)c(N2C(=O)C3C4C=CC(C4)C3C2=O)c1` (stereo not drawn) gave 14-3-3 PPI 1.6.
CCOc1ccc(S(=O)(=O)N=C2C=C(Nc3ccc(OC)cc3)C(=O)c3ccccc32)cc1 was read as 14-3-3 PPI -3.1.
Screening CN1c2c(ccc3ccccc23)C(C)(C)C12C=Cc1cc([N+](=O)[O-])ccc1O2 (stereo not drawn) returned 14-3-3 PPI -364.7.
Screening CC(=O)c1c(C)[nH]c(C(=O)Nc2cc(C)ccc2C)c1C returned 14-3-3 PPI -8.3.
Screening COc1ccc2nc(NC(=O)C3CCC(=O)N(c4ccc5c(c4)OCO5)C3c3cc(OC)c(OC)c(OC)c3)sc2c1 (stereo not drawn) returned 14-3-3 PPI -8.8.
`Cc1ccccc1C(=O)Nc1ccccc1C(=O)Nc1ccccc1` gave 14-3-3 PPI 35.1*.
Cc1cc(C)c(S(=O)(=O)Nc2ccc3oc4c(c3c2)CCC(C)C4)c(C)c1 (stereo not drawn) was read as 14-3-3 PPI -27.0.
Screening O=C(O)C1Cc2c([nH]c3ccccc23)C(c2ccccc2[N+](=O)[O-])N1 (stereo not drawn) returned 14-3-3 PPI 52.7*.
Screening CCCCOC(=O)N1CCOCCOCCN(C(=O)OCCCC)CCOCCOCC1 returned 14-3-3 PPI 0.2.
For CC1CCCN(c2cc(NCCCC(=O)O)c3c4c(onc24)-c2ccccc2C3=O)C1 (stereo not drawn) the results were 14-3-3 PPI 51.3*.
`O=C(Nc1cccc2nsnc12)c1cnsn1` gave 14-3-3 PPI 3.4.
CC(=O)c1ccc(Nc2nc(-c3ccccc3)c3cc(Br)ccc3n2)cc1 was read as 14-3-3 PPI -14.1.
CC1C=CCC2C(=O)N(c3cccc(O)c3)C(=O)C12 (stereo not drawn) was read as 14-3-3 PPI -3.1.
Screening CC1CN(C(=O)Cc2ccccc2)C(C)CN1C(=O)Cc1ccccc1 (stereo not drawn) returned 14-3-3 PPI -8.7.
`O=C(Nc1ccccc1Cl)c1ccc(F)c(S(=O)(=O)N2CCCc3ccccc32)c1` gave 14-3-3 PPI 31.3*.
Cc1ccc(NC(=O)c2ccccc2C)cc1I was read as 14-3-3 PPI -5.6.
`COCCNc1ncnc2ccccc12` gave 14-3-3 PPI 31.1*.
CC(C)CN1C(=O)C2C3CC4C5(C)CCCC(C)(C(=O)O)C5CCC4(C=C3C(C)C)C2C1=O (stereo not drawn) was read as 14-3-3 PPI 5.8.
Screening COc1ccc(Nc2cc(C)nc3c(C)cccc23)cc1 returned 14-3-3 PPI -6.0.
Screening Cc1ccc(C)c(Nc2cc(C(=O)NCc3ccccn3)c3ccccc3n2)c1 returned 14-3-3 PPI 7.5.
For O=[N+]([O-])c1cccc(NCc2cccs2)c1 the results were 14-3-3 PPI 0.4.
For O=C(O)c1c(Cl)nc(Cl)c([N+](=O)[O-])c1Cl the results were 14-3-3 PPI 2.7.
For CC(=O)C1=C(C)NC2(O)c3ccccc3C(=O)C12O (stereo not drawn) the results were 14-3-3 PPI 5.4.
